Measured values as given in PubChem BioAssay (NCI).
Several values for one entry are separate records, joined by “and”; a condition that tells them apart may be missing. Equal entries are not always repeated. The panel holds about 83,000 compounds, 20% with a hit somewhere; the sample as a whole holds those more often.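 Note: values are percent growth. 100 is the growth of untreated cells, values between 100 and 0 indicate rising inhibition; between -100 and 0 indicates cell death.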 Activity calls are given as the source filed them. How the source made its calls: active means growth percent below 10; inactive means the rest.

Legend:
Experiment in all cases: NCI-60 one-dose screen, 48 h (100 = growth as untreated, 0 = no growth, -100 = all killed)
Details in all cases: 10 µM
RPMI-8226 leukemia = tested on: RPMI-8226 leukemia
OVCAR-8 ovarian = tested on: OVCAR-8 ovarian
OVCAR-5 ovarian = tested on: OVCAR-5 ovarian
OVCAR-4 ovarian = tested on: OVCAR-4 ovarian
SK-OV-3 ovarian = tested on: SK-OV-3 ovarian
IGROV1 ovarian = tested on: IGROV1 ovarian
OVCAR-3 ovarian = tested on: OVCAR-3 ovarian
HS 578T breast = tested on: HS 578T breast
NCI/ADR-RES ovarian = tested on: NCI/ADR-RES ovarian
T-47D breast = tested on: T-47D breast
BT-549 breast = tested on: BT-549 breast
MDA-MB-435 melanoma = tested on: MDA-MB-435 melanoma
SW-620 colon = tested on: SW-620 colon
MCF7 breast = tested on: MCF7 breast
HCT-116 colon = tested on: HCT-116 colon
HCC-2998 colon = tested on: HCC-2998 colon
KM12 colon = tested on: KM12 colon
MDA-MB-468 breast = tested on: MDA-MB-468 breast

Compound	growth (RPMI-8226 leukemia)	growth (OVCAR-8 ovarian)	growth (OVCAR-5 ovarian)	growth (OVCAR-4 ovarian)	growth (SK-OV-3 ovarian)	growth (IGROV1 ovarian)	growth (OVCAR-3 ovarian)	growth (HS 578T breast)	growth (NCI/ADR-RES ovarian)	growth (T-47D breast)	growth (BT-549 breast)	growth (MDA-MB-435 melanoma)	growth (SW-620 colon)	growth (MCF7 breast)	growth (HCT-116 colon)	growth (HCC-2998 colon)	growth (KM12 colon)	growth (MDA-MB-468 breast)
CC(=C(c1ccc(OCCN2CCCCCC2)cc1)c1ccc(OCCN2CCCCCC2)cc1)c1ccc(Cl)cc1	-63.6% (active)	-95.3% (active)	-100% (active)	-96.3% (active)	-100% (active)	-94.1% (active)	-92.6% (active)	-48% (active)	-97.7% (active)	-58.8% (active)	-65.5% (active)	-100% (active)	-61.1% (active)	-79.6% (active)	-61.9% (active)	-97.8% (active)	-73% (active)	-91.6% (active)
Cc1ccc(-c2nc3ccc(C(=O)N=Nc4c(O)[nH]c5ccc(Br)cc45)cc3[nH]2)cc1	49.6% (inactive)	39.9% (inactive)	62.8% (inactive)	45.7% (inactive)	96.1% (inactive)	87.4% (inactive)	49.4% (inactive)	94.1% (inactive)	99.7% (inactive)	84.7% (inactive)	138% (inactive)	57.9% (inactive)	7.03% (active)	21.7% (inactive)	26.3% (inactive)	20.5% (inactive)	32.6% (inactive)	62.5% (inactive)
Cc1cc(C)cc(Oc2cccc(-c3c(C)nnn3C3CCN(CCN(C)C)CC3)n2)c1	-12.1% (active)	35.9% (inactive)	58% (inactive)	38.9% (inactive)	9.31% (active)	36.2% (inactive)	38% (inactive)	5.31% (active)	32.4% (inactive)	24.8% (inactive)	9.68% (active)	20.7% (inactive)	45.9% (inactive)	6.99% (active)	15.2% (inactive)	0.234% (active)	37% (inactive)	-20.2% (active)
CCN1CCN(c2ccc(NC(=O)Nc3ccc(-c4cc(C(=O)NC)c5ncccc5n4)cc3)cc2C(F)(F)F)CC1	-50.3% (active)	-94.1% (active)	-100% (active)	-100% (active)	-88.7% (active)	-98.2% (active)	-100% (active)	-51.5% (active)	-65.3% (active)	49.4% (inactive)	-96% (active)	-100% (active)	-100% (active)	-83.1% (active)	-100% (active)	-100% (active)	-98.8% (active)	-96.4% (active)
CC[C@@]1(O)C(=O)OCc2c1cc1n(c2=O)Cc2c-1nc1cc(F)c(C)c3c1c2[C@@H](N)CC3	-3.74% (active)	-38.3% (active)	-12.5% (active)	-4.52% (active)	-32% (active)	-47.8% (active)	-17.8% (active)	51.3% (inactive)	-12.2% (active)	-3.93% (active)	-10.7% (active)	-41.9% (active)	8.5% (active)	8.66% (active)	0.118% (active)	-45.4% (active)	3.85% (active)	-77.2% (active)
C=C(c1ccc(OC)c(N)c1)c1cc(C)nc2ccccc12	10.9% (inactive)	8.32% (active)	26.3% (inactive)	57.8% (inactive)	21.7% (inactive)	17.1% (inactive)	-4.17% (active)	38.9% (inactive)	-29% (active)	62.6% (inactive)	64.8% (inactive)	-48.9% (active)	18.4% (inactive)	9.03% (active)	8.49% (active)	11.4% (inactive)	10.5% (inactive)	-16.3% (active)
Cc1ccc(NC(=O)NCn2c(=O)[nH]c3ccccc3c2=O)cc1	92.7% (inactive)	39.9% (inactive)	94.2% (inactive)	50.8% (inactive)	57.8% (inactive)	76.6% (inactive)	87.6% (inactive)	55.3% (inactive)	70.7% (inactive)	79.6% (inactive)	115% (inactive)	86.3% (inactive)	78.5% (inactive)	72% (inactive)	60.1% (inactive)	102% (inactive)	98.9% (inactive)	84.1% (inactive)
C=C(C)[C@@H]1CC[C@]2(C)[C@H](CC=C3[C@@H]4CC(C)(C)CC[C@]4(C(=O)N4CCOCC4)CC[C@]32C)[C@@]1(C)CCCN	-51.2% (active)	-66.3% (active)	-98.9% (active)	-89.4% (active)	-94.6% (active)	-91.2% (active)	-84.8% (active)	-63.4% (active)	-59.8% (active)	-88.1% (active)	-85.3% (active)	-99.5% (active)	-65.1% (active)	-70.7% (active)	-54.2% (active)	-81.1% (active)	-82.3% (active)	-96% (active)
CC1(C)CC[C@]2(C(=O)Nc3ccccc3)CC[C@]3(C)C(=CC[C@@H]4[C@@]5(C)CC[C@H](N)C(C)(C)[C@@H]5CC[C@]43C)[C@H]2C1	19.7% (inactive)	-66.5% (active)	84.4% (inactive)	76.8% (inactive)	96.5% (inactive)	96% (inactive)	105% (inactive)	93.2% (inactive)	66.5% (inactive)	81.5% (inactive)	113% (inactive)	59.1% (inactive)	8.55% (active)	-73.8% (active)	-99.5% (active)	-64.3% (active)	36.1% (inactive)	1.83% (active)
COc1cccc2nc(Nc3ccc(F)c(NC(=O)c4ccc(CN5CCN(C)CC5)c(C(F)(F)F)c4)c3)ccc12	-43.9% (active)	30.9% (inactive)	72.5% (inactive)	32.6% (inactive)	53.8% (inactive)	29.3% (inactive)	-33.3% (active)	6.57% (active)	-3.12% (active)	22% (inactive)	82.6% (inactive)	-69.3% (active)	-63% (active)	-61.3% (active)	1.84% (active)	-94.5% (active)	-22.2% (active)	-48.9% (active)
C=C[C@@]12CN3CC[C@]1(O)[C@@](C(=O)OC)(CO2)c1[nH]c2ccccc2c1C3	46.9% (inactive)	62.8% (inactive)	49.2% (inactive)	62.3% (inactive)	115% (inactive)	95.2% (inactive)	61.6% (inactive)	80.5% (inactive)	49.1% (inactive)	40.8% (inactive)	38.4% (inactive)	32.7% (inactive)	55% (inactive)	42.6% (inactive)	57.9% (inactive)	89.4% (inactive)	78% (inactive)	-8.94% (active)
CC(=O)Nc1nc(-c2ccc(N3CCN(C)CC3)c(NS(=O)(=O)c3cccc4c(N(C)C)cccc34)c2)cs1	6.29% (active)	76.7% (inactive)	83.4% (inactive)	68.8% (inactive)	63.9% (inactive)	84.8% (inactive)	78.9% (inactive)	41% (inactive)	94.8% (inactive)	35.6% (inactive)	36.6% (inactive)	51.5% (inactive)	70.9% (inactive)	34.9% (inactive)	28.2% (inactive)	43% (inactive)	59.8% (inactive)	58.2% (inactive)
CO[C@@H]1CSS[C@H]1Cn1nc(-c2ccc(Oc3ccccc3)cc2)c2c(N)ncnc21	34.3% (inactive)	82.9% (inactive)	82.3% (inactive)	67.3% (inactive)	30.2% (inactive)	80.4% (inactive)	104% (inactive)	72.6% (inactive)	65.8% (inactive)	17.8% (inactive)	63.8% (inactive)	17.3% (inactive)	96.7% (inactive)	30.7% (inactive)	31.7% (inactive)	91.6% (inactive)	60% (inactive)	11.6% (inactive)
COc1cc(/C=N/NC(=O)c2ccc3nc(-c4ccc(Cl)cc4)[nH]c3c2)cc(OC)c1OC	-23.9% (active)	-62.7% (active)	62.6% (inactive)	-51.6% (active)	-25% (active)	7.62% (active)	-90% (active)	-52.1% (active)	75.7% (inactive)	-58.6% (active)	-81.5% (active)	-67.3% (active)	-22.1% (active)	-72.8% (active)	-67.5% (active)	-39.7% (active)	-33% (active)	107% (inactive) and -89.3% (active)
CCOC(=O)c1sc(N/N=C(\C)c2ccc3c(c2)Nc2ccccc2S3)nc1C	20.1% (inactive)	38.7% (inactive)	30.6% (inactive)	44.1% (inactive)	68.5% (inactive)	39.6% (inactive)	46.1% (inactive)	30.9% (inactive)	28.8% (inactive)	8.5% (active)	48.1% (inactive)	34.5% (inactive)	20.3% (inactive)	-2.84% (active)	23.4% (inactive)	3.51% (active)	7.04% (active)	8.47% (active)
CC1(C)CC[C@]23CC[C@]4(C)[C@H](CC[C@@H]5[C@@]6(C)CC[C@H](N)C(C)(C)[C@@H]6CC[C@]54C)[C@H]2[C@H]1OC3=O	-31.4% (active)	-50.7% (active)	-99.9% (active)	-90.3% (active)	-32.1% (active)	-94.2% (active)	-81% (active)	-62.2% (active)	-69.4% (active)	-78.2% (active)	-97.7% (active)	-96.2% (active)	-73.7% (active)	-80.1% (active)	-98.9% (active)	-92.2% (active)	-86.6% (active)	-95.6% (active)
